Assay outcomes from PubChem.
Hits are enriched below; roughly 3.3% of the tested compounds scored in any of these assays.
ERb coact inh – blocks coactivator binding to human estrogen receptor beta; Q92731; TR-FRET ER-beta LBD / SRC1-Cy5 peptide binding; receptor agonist-loaded with 1 µM estradiol; inhibition, % at 25.6 µM; hit rate 1.3% among 86,000; AID 633;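 active = compounds whose percent inhibition of the receptor-coactivator binding signal exceeds about 50% in the single-dose screen, limit read from the data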;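 also: 0% = receptor plus peptide wells without compound and 100% = peptide-only wells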
FAK blocker – blocks human focal adhesion kinase activity. biochemical FAK kinase activity assay. hit rate 0.84% among 97,000. Q05397. inhibition, %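 (tested at 7 µM)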; in the data active = inhibition above about 19%;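 also: 0% = DMSO and 100% = reference compound high control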
ERa coact inh – ER-alpha (human) coactivator binding inhibition. AID 629. TR-FRET ER-alpha LBD / SRC-1 peptide, estradiol-bound. hit rate 1.7% among 86,000. P03372. inhibition, % at 25.6 µM; in the data active = inhibition above about 50%;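 also: 0% = receptor plus peptide control and 100% = peptide only without receptor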
ERa SRC1 pot – enhances coactivator binding to human estrogen receptor alpha; TR-FRET ERalpha-LBD/SRC-Cy5 coactivator binding, 2 h; 100 = basal binding, no effect; coactivator binding (% of control), % at 25.6 µM; hit rate 1.3% among 86,000; in the data active = activity above about 200%;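 also: binding measured in presence of low estradiol as agonist stimulus; 0% = peptide alone without receptor and 100% = receptor with peptide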
Smad3 inh – inhibitors of human Smad3 transcription factor binding; P84022; TR-FRET Smad3/Dy647-FoxH1 peptide binding, europium anti-His; inhibition, % at 25 µM; hit rate 0.29% among 88,000; AID 630;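 active = compounds that reduce the energy-transfer binding signal between the protein and its labelled peptide by more than half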;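 also: 0% = Smad3 plus labelled peptide maximal FRET and 100% = peptide-only background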
Numbers without * were called inactive; nt = no result given; [ ] = remark or other dose.

SMILES	ERb coact inh	FAK blocker	ERa coact inh	ERa SRC1 pot	Smad3 inh
CCn1c2ccccc2c2nnc(SCC(=O)Nc3ccc4c(c3)OCO4)nc21	31	1	50*	102	-32
NC[C@H]1O[C@H](n2cnc3c(N)ncnc32)C[C@@H]1O	nt	nt	nt	nt	-4
CN(C)c1ccc2nc3c(C(=O)O)cc(=O)c(O)c-3oc2c1	nt	nt	nt	nt	19
Cc1nc2cc(-c3ccsc3-n3c(C)ccc3C)[nH]n2c(=O)c1Cl	64*	-2	59*	98	-1
FC(F)(F)c1ccc(N2CCOCC2)c(NC2=NCCCCC2)c1	-6	-2	-7	98	7
O=C(COc1ccc(Cl)cc1)Nc1nc(-c2ccc(S(=O)(=O)N3CCOCC3)cc2)cs1	19	-1	12	275*[fluorescence artefact?]	2
O=S(=O)(c1cccc(-c2csc(-c3ccccc3)n2)c1)N1CCOCC1	2	12	-4	272*	3
CC(=O)Nc1nc2c(c3c1c(=O)oc1ccccc13)CC(C)CC2 (stereo not given)	8	2	12	227*[fluorescence artefact?]	38
C[C@H]1[C@H](O)[C@@H](C)C=CC=CC=CC=CC=CC=CC=C[C@H](O[C@H]2O[C@@H](C)[C@H](O)[C@@H](N)[C@@H]2O)C[C@@H]2O[C@@](O)(C[C@@H](O)C[C@@H](O)[C@@H](O)CC[C@@H](O)C[C@@H](O)CC(=O)O[C@H]1C)C[C@H](O)[C@H]2C(=O)O	nt	nt	nt	nt	17
Cc1cc(N2CCN(C(=O)c3ccco3)CC2)n2nc(C)c(-c3ccccc3)c2n1	5	-2	-28	220*	3
COc1ccc(NC(=O)c2cc(-c3ccc(C)o3)nc3ccccc23)cc1OC	68*[fluorescence artefact?]	1	79*[fluorescence artefact?]	77	-3
CCOC(=O)c1[nH]c2c(c1C)C(=O)CC(c1ccco1)C2 (stereo not given)	56*[fluorescence artefact?]	nt	65*	93	-4
Cc1cc(C)n(CC(=O)NCc2cc(-c3nn(C)c(=O)c4ccccc34)ccc2C)n1	18	2	34	129	-14
C=CCn1c(SCc2csc(C)n2)nc2sc3c(c2c1=O)CCCC3	6	1	72*[fluorescence artefact?]	100	19
OC1(C(O)(c2ccc(-c3ccccc3)cc2)c2ccc(-c3ccccc3)cc2)CCCCC1	nt	nt	nt	nt	41
CCC(C)Sc1nc2c(cnn2-c2ccc(C)cc2)c(=O)[nH]1 (stereo not given)	43	-3	4	526*[fluorescence artefact?]	10
CC1CCC2(CC1)NC(=O)N(CC(=O)c1ccc[nH]1)C2=O (stereo not given)	36	2	75*	80	-5
CCc1ncc(CO)n1Cc1cccc2ccccc12	nt	nt	nt	nt	-8
CCCSc1nc(N)c(C#N)c(-c2ccc(C)cc2)c1C#N	nt	-28	nt	nt	nt
Cc1cc(C)c(S(=O)(=O)/N=C2\C=CC(=O)C(Cl)=C2)c(C)c1	61*	1	70*	82	5
O=C(CC(C(=O)N1CCc2ccccc21)n1ccnc1)N1CCc2ccccc2C1 (stereo not given)	-20	4	-46	113	16
CCc1ccccc1N1CSC2=C(C#N)C(c3cc(OC)c(OC)cc3OC)CC(=O)N2C1 (stereo not given)	0	16	-6	225*[fluorescence artefact?]	16
O=C(Cn1cnc2sc(-c3ccccc3)cc2c1=O)NCc1ccccc1	63*[fluorescence artefact?]	9	59*[fluorescence artefact?]	216*	4
Cc1cccn2c(=O)c3cc(C(=O)NCc4ccco4)c(=N)n(CCc4ccccc4)c3nc12	59*	nt	93*[fluorescence artefact?]	55	15
COc1ccccc1N(C(=O)c1snc(C(N)=O)c1N)C(C(=O)NC1CCCC1)c1ccco1 (stereo not given)	-7	7	1	81	8
SMILES	ERb coact inh	FAK blocker	ERa coact inh	ERa SRC1 pot	Smad3 inh
CC(=O)Oc1ccc(N2C(=O)CCC2=O)cc1	2	1	-1	98	-10
COc1ccc(N2C(=O)[C@@H]3[C@H](C2=O)[C@H]2c4ccccc4C=CN2[C@@H]3C(=O)Nc2ccccc2)cc1	11	5	-2	61	-4
Cc1ccc(C(=O)Oc2ccc(C(=O)COC(=O)C3CC(=O)N(Cc4ccco4)C3)cc2)cc1 (stereo not given)	7	7	24	274*[fluorescence artefact?]	5
CC(C)c1ccc(CNc2ccc(N3CCOCC3)cc2)cc1	-2	1	0	530*[fluorescence artefact?]	8
Cc1ccccc1C(=O)N1CCC(C(=O)Nc2ccc3c(c2)OCCO3)CC1	35	0	15	84	-7
Cc1onc(-c2ccccc2Cl)c1C(=O)Nc1cccc2cccnc12	0	3	5	73	16
CCOC(=O)c1c(NC(=O)CSc2nnc(CNC(=O)c3ccco3)n2C)sc2c1CCC2	23	-4	65*	76	6
COC(=O)c1ccc(S(=O)(=O)N2C3CCC2CC(NC(=O)NC2CCCCC2)C3)cc1 (stereo not given)	58*[fluorescence artefact?]	-1	15	83	-13
